HSF1 activator: increases HSF-1 driven luciferase reporter signal. NIH3T3-HGL HSF-1 luciferase reporter, MG132, 8 h; 100% = twice DMSO control signal. activation, % at 9 µM. 300,000 compounds, 1.7% hits. AID 504408;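 active = mean replicate activation of at least 50% with a set share of replicates each reaching 50%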
GC-B act: GC-B (human) receptor activation. activation, % at 10 µM. 370,000 compounds, 0.11% hits. HEK293-GC-B cells, CNP EC30, cGMP TR-FRET; 0% at EC30 CNP, 100% saturating CNP. AID 1920062. P20594;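 active = activation at 10 µM reaching about 35% in either raw or pattern-adjusted values, limit read from the data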
Target sequence (P20594 whole entry, looked up): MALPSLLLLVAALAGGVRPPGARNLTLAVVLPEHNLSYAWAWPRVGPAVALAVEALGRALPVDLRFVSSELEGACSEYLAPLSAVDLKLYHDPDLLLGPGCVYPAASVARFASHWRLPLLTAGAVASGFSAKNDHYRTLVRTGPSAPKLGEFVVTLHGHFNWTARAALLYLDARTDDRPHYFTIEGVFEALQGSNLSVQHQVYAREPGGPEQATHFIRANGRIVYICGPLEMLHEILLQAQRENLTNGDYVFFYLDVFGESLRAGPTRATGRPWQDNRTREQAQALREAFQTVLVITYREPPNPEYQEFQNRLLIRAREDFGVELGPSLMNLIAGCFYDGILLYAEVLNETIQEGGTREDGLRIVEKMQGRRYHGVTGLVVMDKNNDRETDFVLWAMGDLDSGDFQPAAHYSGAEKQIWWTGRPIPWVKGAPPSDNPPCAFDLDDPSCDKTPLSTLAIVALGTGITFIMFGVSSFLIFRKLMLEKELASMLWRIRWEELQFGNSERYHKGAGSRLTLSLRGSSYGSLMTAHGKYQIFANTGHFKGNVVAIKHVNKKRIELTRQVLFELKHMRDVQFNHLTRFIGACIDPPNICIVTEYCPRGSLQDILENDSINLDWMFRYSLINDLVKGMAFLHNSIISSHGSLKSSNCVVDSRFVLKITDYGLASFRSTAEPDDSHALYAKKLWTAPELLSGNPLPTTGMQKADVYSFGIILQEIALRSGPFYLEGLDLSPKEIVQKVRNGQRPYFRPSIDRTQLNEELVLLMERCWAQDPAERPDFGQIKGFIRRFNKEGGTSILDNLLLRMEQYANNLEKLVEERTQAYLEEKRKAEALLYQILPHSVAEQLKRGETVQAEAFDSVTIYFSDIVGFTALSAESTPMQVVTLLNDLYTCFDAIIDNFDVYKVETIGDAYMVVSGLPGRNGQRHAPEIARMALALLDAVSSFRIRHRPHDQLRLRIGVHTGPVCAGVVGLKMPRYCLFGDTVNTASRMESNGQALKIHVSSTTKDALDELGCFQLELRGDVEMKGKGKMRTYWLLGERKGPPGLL
GC-A act: GC-A (human) enzyme activation | HEK293 GC-A cells, cGMP TR-FRET, EC30 ANP; 0% at EC30 ANP, 100% saturating ANP | activation, % at 10 µM | 370,000 compounds, 0.14% hits; in the data active = activation above about 40%
aDG glyco up: increases alpha dystroglycan glycosylation; Pro5-aDG cells, alpha-DG glycosylation AlphaScreen (IIH6); 0% Pro5, 100% B10-LARGE cell signal; activation, % at 10 µM; 360,000 compounds, 0.22% hits;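 active = activation of at least 8% versus controls, or a plate z-score of at least 8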;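 note: Pro5 are CHO cells carrying HIG-tagged alpha-DG that lacks glycosylation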
Dyrk1A ADPGlo: inhibitors of rat Dyrk1A kinase; 310,000 compounds, 0.43% hits; Q63470; ADP-Glo luminescence, NFATc1 peptide; AID 504441; inhibition, % at 12.5 µM; in the data active = inhibition above about 50%
HSF1 inh: HSF1 inhibition; AID 2098; activity change, negative = inhibition, % at 7.5 µM (by protocol); NIH3T3-HGL HSE-luciferase, MG132-induced, luminescence 8 h; hits give low values; 300,000 compounds, 0.77% hits;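 active = more than half of replicate wells show activity change below -50%, luminescence cut by over half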;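 note: luciferase reports HSF-1 transcriptional activity via heat shock element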
ADP-Glo artifact: interferes with ADP-Glo luciferase readout without Dyrk1A; AID 588348; AC50, µM (doses to about 12 µM); ADP-Glo luciferase artifact assay, no Dyrk1A, luminescence; 1,300 tested, under 10 active; shares compounds with Dyrk1A ADPGlo;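 active = fitted half-maximal dose AC50 no more than ten times the top valid tested dose, with luminescence dropping as dose rises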
Each line names hits and unclear results; the compound was inactive in the other large screens (follow-up assays come after a bar, where shown). Shown are actives, neighbours in structure and some others; about 2.5% of the full set was active somewhere.

CCCCCCCCCCCCCCCC[N+](C)(C)CCN(Cc1ccc(OC)cc1)c1ncccn1	Dyrk1A ADPGlo 63 (no result: HSF1 activator, GC-B act, GC-A act, HSF1 inh) | ADP-Glo artifact inactive
CN=C1S/C(=C\c2ccc(O)c(Br)c2)C(=O)N1C	Dyrk1A ADPGlo 91 | ADP-Glo artifact inactive
O=C(Nc1cccc(-c2nc3cccnc3s2)c1)c1ccc(Cl)nc1	none
Cc1oc(-c2cccc(Cl)c2)nc1CN1CCCC(C(=O)NCc2ccco2)C1 (stereo unspecified)	none
CCC(=O)Nc1nc2ccc([N+](=O)[O-])cc2s1	none
CC1(C)Cc2c(C#N)c(SCC(=O)c3ccccc3)nc(N3CCOCC3)c2CO1	none (no result: HSF1 activator, HSF1 inh)
CC1(C)Cc2nc3sc4c(SCC(=O)O)ncnc4c3cc2CO1	Dyrk1A ADPGlo 92.5 (no result: HSF1 activator, HSF1 inh) | ADP-Glo artifact inactive
Cc1nnc(SCC(=O)Nc2ccc(O)cc2)c2ccccc12	none
C(=N\Nc1nc2ccccc2[nH]1)/c1ccccn1	none
COc1cc(/C=C2/C(=N)N3C(=NC2=O)SN=C3S(C)(=O)=O)ccc1OC(=O)c1ccco1	none (no result: Dyrk1A ADPGlo)
O=c1c(O)c(-c2ccc(O)cc2)oc2cc(O)cc(O)c12	Dyrk1A ADPGlo 59 | ADP-Glo artifact inactive
Cc1cccc(N=C2NN=C(c3ccc4c(c3)OCCO4)CS2)c1	HSF1 inh inconclusive
Oc1ccc(/C=N/n2c(-c3ccccc3)n[nH]c2=S)cc1	Dyrk1A ADPGlo 55 | ADP-Glo artifact inactive
NC(=O)c1cc2ccc(O)cc2oc1=Nc1ccccc1	Dyrk1A ADPGlo 58 | ADP-Glo artifact inactive
CCc1ncc(/C=C2\C(=O)Nc3ccccc32)[nH]1	Dyrk1A ADPGlo 56.6 | ADP-Glo artifact inactive
O=C(CSc1nc2c(sc3ccccc32)c(=O)n1CCCN1CCOCC1)NC1CCCC1	none
O=C(Nc1nc2ccccc2s1)c1ccc([N+](=O)[O-])o1	none
Fc1cccc(CNC2CCN(CCc3ccccc3)CC2)c1	none
CCOC(=O)Nc1ccc2c(c1)N(C(=O)CN1CCN(C)CC1)c1ccccc1CC2	none
O=C(CCCCCn1c(=S)[nH]c2cc3c(cc2c1=O)OCO3)N1CCN(Cc2ccccc2)CC1	none (no result: HSF1 activator, HSF1 inh)
Nn1c(SCC(=O)N2CCCC2)nnc1C1CCCCC1	none (no result: HSF1 activator, Dyrk1A ADPGlo, HSF1 inh)
COc1nc(-c2ccccc2)ccc1-c1noc(-c2ccccc2)n1	none
O=C1Cc2cccc3cccc1c23	none
CN(C)C1=NC(=O)/C(=C/c2ccc(-c3ccc(S(N)(=O)=O)cc3)o2)S1	none (no result: GC-B act, GC-A act, aDG glyco up, Dyrk1A ADPGlo)
O=C(Nc1ccc([N+](=O)[O-])cn1)c1cccnc1	none
O=C(c1ccc2c(c1)OCCCO2)N1CCCCC1	Dyrk1A ADPGlo 59 | ADP-Glo artifact inactive
c1csc(CNc2ncnc3ccc(-c4ccc5c(c4)OCCO5)cc23)c1	Dyrk1A ADPGlo 72 (no result: HSF1 activator, HSF1 inh) | ADP-Glo artifact inactive
CCOC(=O)CC(NC(=O)c1ccccc1F)c1ccc(C)cc1 (stereo unspecified)	none
O=C(/C=C/[C@H]1O[C@@H](n2cnc3c(NC(=O)c4ccccc4)ncnc32)[C@H](O)[C@@H]1O)NCC(c1ccccc1)c1ccccc1	none (no result: HSF1 activator, Dyrk1A ADPGlo, HSF1 inh)
Nc1ccc2c(c1)C(=O)C(=O)c1ccccc1-2	Dyrk1A ADPGlo 89, HSF1 inh -95 | ADP-Glo artifact inactive
CC(CC(=O)O)CC(=O)Nc1cc(C(F)(F)F)cc(C(F)(F)F)c1 (stereo unspecified)	none (no result: Dyrk1A ADPGlo)
COc1cccc(-c2noc(N)c2C#N)c1	Dyrk1A ADPGlo 63 | ADP-Glo artifact inactive
CCC1COCCS(=O)(=O)N1Cc1ccccc1 (stereo unspecified)	Dyrk1A ADPGlo 55 | ADP-Glo artifact inactive
COc1ccc2c(Cl)c(C(=O)N/N=C/c3cccnc3)sc2c1	Dyrk1A ADPGlo 64 | ADP-Glo artifact inactive
O=C(NCc1ccco1)c1sc2ccccc2c1Cl	HSF1 activator 66, Dyrk1A ADPGlo 56 | ADP-Glo artifact inactive
O=C(CN1CCOCC1)Nc1nc2ccc([N+](=O)[O-])cc2s1	Dyrk1A ADPGlo 81 | ADP-Glo artifact inactive
Cc1ccc2nc(/C(C#N)=C\c3cc(O)ccc3[N+](=O)[O-])[nH]c2c1	Dyrk1A ADPGlo 76.9 | ADP-Glo artifact inactive
Cc1ccc(CNc2cc(C(=O)O)ccc2Cl)s1	none
O=[N+]([O-])c1ccccc1-c1cc(-c2ccccc2O)n[nH]1	Dyrk1A ADPGlo 51 | ADP-Glo artifact inactive
CC(=O)c1cccc(NC(=O)Nc2cccs2)c1	Dyrk1A ADPGlo 53 | ADP-Glo artifact inactive
COc1cc(/C=C2\SC(N)=NC2=O)cc(Cl)c1O	Dyrk1A ADPGlo 61.1 | ADP-Glo artifact inactive
COc1ccc(N(CC(=O)Nc2ccc3c(c2)OCCO3)S(=O)(=O)c2c(C)nn(C)c2C)cc1	Dyrk1A ADPGlo 56 | ADP-Glo artifact inactive
CCOC(=O)C1CCCCN1Cc1ccc(F)cc1 (stereo unspecified)	none
O=C(NCc1ccco1)c1sc2cc(Cl)ccc2c1Cl	none
COc1ccc(/C(O)=C2/C(=O)C(=O)N(CCCN(C)C)C2c2ccc(Cl)cc2)cc1OC (stereo unspecified)	none
COc1cc(S(=O)(=O)Nc2c(C)nn(C)c2C)ccc1NC(C)=O	none
O=C(O)c1cc2ccccc2c2cc(Br)ccc12	Dyrk1A ADPGlo 69 | ADP-Glo artifact inactive
COC(=O)C1=C(C)N(CCCC(=O)O)C(=O)NC1c1ccc(Cl)cc1 (stereo unspecified)	Dyrk1A ADPGlo 56 | ADP-Glo artifact inactive
Cc1ccc(-c2nnn(CC(=O)N(CCCO)C(C(=O)NC3CCCC3)c3ccc(Cl)cc3)n2)o1 (stereo unspecified)	none
Cn1c(-c2ccccc2)c(C=O)c2ccccc21	Dyrk1A ADPGlo 78 | ADP-Glo artifact inactive
CCN(CC)CCn1c(O)c(N=O)c2ccccc21	none
Cc1cccc(C)c1NC(=O)Cn1nc(-c2ccccc2)nc1-c1ccccc1	none
CCCC(=O)N(Cc1cccnc1)c1nc2c(OC)ccc(Cl)c2s1	none
Cc1ccc2c(c1C)-c1c(ccc(C)c1C)C(=O)C2=O	Dyrk1A ADPGlo 54.4 (no result: HSF1 activator, HSF1 inh) | ADP-Glo artifact inactive
O=C(Nc1cccc(-c2cn3cccnc3n2)c1)c1ccc(Br)o1	Dyrk1A ADPGlo 51 | ADP-Glo artifact inactive
O=C1NC(=O)/C(=C/c2ccc(O)cc2)S1	Dyrk1A ADPGlo 90 | ADP-Glo artifact inactive

Bioassay records: PubChem, several laboratories
